Our source for the inhibition values is ChEMBL document CHEMBL1961873, “Compounds: GSK PKIS; Assays: Nanosyn kinase panel” (2012).

Where “and” joins values, the source holds several entries; their conditions need not be identical. Equal entries are not always repeated.

Broadly, the inhibition is the drop in the measured response relative to a control, in per cent.

Assay [1] concerns the target RAC-alpha serine/threonine-protein kinase (Homo sapiens) (UniProt P31749). The following applies: at 0.1 µM.
Assay [2] shares this target. Conditions: at 1 µM.
Assay [3] addresses RAC-beta serine/threonine-protein kinase (Homo sapiens) (UniProt P31751). The following applies: at 0.1 µM.
For assay [4] the target is unchanged. The following applies: at 1 µM.
Assay [5] concerns the target RAC-gamma serine/threonine-protein kinase (Homo sapiens) (UniProt Q9Y243). The following applies: at 0.1 µM.
Assay [6] shares this target. The following applies: at 1 µM.
The target in assay [7] is G protein-coupled receptor kinase 6 (Homo sapiens) (UniProt P43250). Conditions: at 0.1 µM.
Assay [8] shares this target. The following applies: at 1 µM.
Assay [9] concerns the target T1, Rhodopsin kinase GRK7 (Homo sapiens) (UniProt Q8WTQ7).
T1 sequence (whole entry): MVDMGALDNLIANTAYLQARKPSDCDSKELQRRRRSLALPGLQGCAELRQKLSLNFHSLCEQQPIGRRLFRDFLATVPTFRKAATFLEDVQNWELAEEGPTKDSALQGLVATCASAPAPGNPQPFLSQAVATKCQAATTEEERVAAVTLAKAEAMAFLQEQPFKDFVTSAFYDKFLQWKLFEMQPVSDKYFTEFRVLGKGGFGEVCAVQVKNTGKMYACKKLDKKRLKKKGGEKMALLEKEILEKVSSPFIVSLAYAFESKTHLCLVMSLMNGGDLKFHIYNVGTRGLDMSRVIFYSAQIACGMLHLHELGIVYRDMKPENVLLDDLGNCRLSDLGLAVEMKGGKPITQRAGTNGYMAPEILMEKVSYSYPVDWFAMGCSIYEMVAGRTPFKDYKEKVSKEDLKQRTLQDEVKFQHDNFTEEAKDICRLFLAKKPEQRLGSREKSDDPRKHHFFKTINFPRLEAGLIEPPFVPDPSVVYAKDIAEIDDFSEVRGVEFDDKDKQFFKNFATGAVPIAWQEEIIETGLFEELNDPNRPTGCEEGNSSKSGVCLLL
Conditions: at 0.1 µM.

The target in assay [10] is T1, Rhodopsin kinase GRK7 (Homo sapiens). Conditions: at 1 µM.
Assay [11] deals with Serine/threonine-protein kinase MRCK alpha (Homo sapiens) (UniProt Q5VT25). Conditions: at 0.1 µM.
The target is the same in assay [12]. Conditions: at 1 µM.
Assay [13] deals with Serine/threonine-protein kinase MRCK beta (Homo sapiens) (UniProt Q9Y5S2). Conditions: at 0.1 µM.
For assay [14] the target is unchanged. The following applies: at 1 µM.
In assay [15] the target is Ribosomal protein S6 kinase alpha-5 (Homo sapiens) (UniProt O75582). Conditions: at 0.1 µM.
Assay [16] has the same target. Conditions: at 1 µM.
In assay [17] the target is Ribosomal protein S6 kinase alpha-4 (Homo sapiens) (UniProt O75676). Conditions: at 0.1 µM.
Assay [18] has the same target. The following applies: at 1 µM.
For assay [19], the target named is Ribosomal protein S6 kinase beta-1 (Homo sapiens) (UniProt P23443). The following applies: at 0.1 µM.
For assay [20] the target is unchanged. Conditions: at 1 µM.

G protein-coupled receptor kinase 6 (Homo sapiens), sequence (P43250 whole entry, looked up): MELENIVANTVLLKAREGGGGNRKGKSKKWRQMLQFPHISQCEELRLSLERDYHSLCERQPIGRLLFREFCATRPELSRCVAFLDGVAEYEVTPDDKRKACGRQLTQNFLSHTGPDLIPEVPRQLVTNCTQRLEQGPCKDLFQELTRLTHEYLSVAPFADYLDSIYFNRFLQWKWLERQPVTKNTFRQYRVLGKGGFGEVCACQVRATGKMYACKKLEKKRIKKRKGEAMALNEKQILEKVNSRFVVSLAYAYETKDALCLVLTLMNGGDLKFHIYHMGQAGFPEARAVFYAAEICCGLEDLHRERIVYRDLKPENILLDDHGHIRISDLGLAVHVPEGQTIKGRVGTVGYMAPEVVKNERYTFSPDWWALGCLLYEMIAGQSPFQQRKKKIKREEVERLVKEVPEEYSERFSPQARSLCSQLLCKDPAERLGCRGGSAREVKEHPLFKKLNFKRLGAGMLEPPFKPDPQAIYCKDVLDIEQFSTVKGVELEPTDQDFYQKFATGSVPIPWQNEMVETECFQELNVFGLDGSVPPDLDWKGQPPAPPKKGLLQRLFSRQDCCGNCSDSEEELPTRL
Ribosomal protein S6 kinase alpha-5 (Homo sapiens), sequence (O75582 whole entry, looked up): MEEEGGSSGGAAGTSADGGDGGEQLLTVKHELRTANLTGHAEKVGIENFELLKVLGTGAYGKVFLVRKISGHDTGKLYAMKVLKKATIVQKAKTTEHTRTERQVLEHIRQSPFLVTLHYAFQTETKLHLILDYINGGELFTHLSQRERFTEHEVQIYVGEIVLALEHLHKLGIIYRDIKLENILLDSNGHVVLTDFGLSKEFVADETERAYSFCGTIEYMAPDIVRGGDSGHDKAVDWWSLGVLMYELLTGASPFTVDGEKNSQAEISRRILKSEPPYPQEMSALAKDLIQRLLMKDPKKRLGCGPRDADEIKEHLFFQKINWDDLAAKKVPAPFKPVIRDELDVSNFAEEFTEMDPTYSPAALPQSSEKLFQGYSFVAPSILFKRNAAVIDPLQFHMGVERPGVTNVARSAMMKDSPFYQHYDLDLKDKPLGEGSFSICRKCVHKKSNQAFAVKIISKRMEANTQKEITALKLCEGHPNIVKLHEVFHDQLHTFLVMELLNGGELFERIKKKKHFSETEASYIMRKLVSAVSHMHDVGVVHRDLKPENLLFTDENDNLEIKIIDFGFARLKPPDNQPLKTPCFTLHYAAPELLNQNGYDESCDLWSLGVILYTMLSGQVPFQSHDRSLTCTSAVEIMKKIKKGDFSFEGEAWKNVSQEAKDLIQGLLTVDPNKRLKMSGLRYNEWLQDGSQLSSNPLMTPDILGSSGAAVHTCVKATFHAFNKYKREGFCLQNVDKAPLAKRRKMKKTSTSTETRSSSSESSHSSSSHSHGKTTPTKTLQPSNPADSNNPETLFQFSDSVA
RAC-beta serine/threonine-protein kinase (Homo sapiens), sequence (P31751 whole entry): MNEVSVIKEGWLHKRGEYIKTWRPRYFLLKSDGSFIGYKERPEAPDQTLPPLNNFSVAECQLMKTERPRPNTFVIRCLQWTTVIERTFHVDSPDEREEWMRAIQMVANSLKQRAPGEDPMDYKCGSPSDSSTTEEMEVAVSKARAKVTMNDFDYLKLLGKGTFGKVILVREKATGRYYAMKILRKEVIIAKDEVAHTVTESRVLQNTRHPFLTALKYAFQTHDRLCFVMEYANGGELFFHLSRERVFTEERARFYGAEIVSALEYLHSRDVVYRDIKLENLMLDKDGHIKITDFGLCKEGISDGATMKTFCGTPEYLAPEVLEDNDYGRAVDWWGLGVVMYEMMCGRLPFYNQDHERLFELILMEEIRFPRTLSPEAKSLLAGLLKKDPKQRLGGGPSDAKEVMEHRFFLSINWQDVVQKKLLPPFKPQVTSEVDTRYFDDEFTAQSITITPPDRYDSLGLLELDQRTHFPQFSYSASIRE
Ribosomal protein S6 kinase alpha-4 (Homo sapiens), sequence (O75676 whole entry, looked up): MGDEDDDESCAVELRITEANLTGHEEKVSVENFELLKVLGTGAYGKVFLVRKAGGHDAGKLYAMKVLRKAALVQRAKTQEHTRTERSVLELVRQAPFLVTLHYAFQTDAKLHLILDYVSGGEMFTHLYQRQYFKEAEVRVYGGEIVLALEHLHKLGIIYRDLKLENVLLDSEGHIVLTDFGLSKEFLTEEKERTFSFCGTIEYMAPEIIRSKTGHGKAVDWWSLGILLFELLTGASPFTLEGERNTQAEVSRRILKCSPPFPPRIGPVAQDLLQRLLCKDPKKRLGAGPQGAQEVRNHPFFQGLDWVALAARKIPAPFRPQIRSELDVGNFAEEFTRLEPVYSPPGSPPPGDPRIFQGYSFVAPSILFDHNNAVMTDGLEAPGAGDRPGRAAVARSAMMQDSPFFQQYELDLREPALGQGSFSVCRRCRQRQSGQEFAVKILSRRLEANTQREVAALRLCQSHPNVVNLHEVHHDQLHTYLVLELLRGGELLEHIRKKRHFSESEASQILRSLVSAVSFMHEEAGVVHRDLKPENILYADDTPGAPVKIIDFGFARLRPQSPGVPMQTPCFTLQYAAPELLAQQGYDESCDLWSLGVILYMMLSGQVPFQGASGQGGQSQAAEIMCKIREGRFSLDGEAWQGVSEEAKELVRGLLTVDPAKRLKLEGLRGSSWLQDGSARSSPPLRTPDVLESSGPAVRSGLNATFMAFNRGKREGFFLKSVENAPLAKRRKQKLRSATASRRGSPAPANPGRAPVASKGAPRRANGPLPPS
RAC-gamma serine/threonine-protein kinase (Homo sapiens), sequence (Q9Y243 whole entry): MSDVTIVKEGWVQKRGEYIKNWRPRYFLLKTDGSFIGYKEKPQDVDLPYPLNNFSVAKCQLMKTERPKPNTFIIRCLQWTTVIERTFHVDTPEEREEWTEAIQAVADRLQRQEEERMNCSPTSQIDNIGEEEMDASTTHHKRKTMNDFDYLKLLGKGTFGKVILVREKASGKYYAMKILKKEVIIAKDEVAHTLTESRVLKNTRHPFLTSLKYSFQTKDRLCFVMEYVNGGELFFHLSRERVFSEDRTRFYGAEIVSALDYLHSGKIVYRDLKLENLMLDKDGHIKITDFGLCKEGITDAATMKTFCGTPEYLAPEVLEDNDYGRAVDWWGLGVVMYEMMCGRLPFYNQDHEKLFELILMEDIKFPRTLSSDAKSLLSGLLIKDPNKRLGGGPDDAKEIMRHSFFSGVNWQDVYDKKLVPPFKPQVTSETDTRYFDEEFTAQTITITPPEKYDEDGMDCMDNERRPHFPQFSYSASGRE
Serine/threonine-protein kinase MRCK alpha (Homo sapiens), sequence (Q5VT25 whole entry): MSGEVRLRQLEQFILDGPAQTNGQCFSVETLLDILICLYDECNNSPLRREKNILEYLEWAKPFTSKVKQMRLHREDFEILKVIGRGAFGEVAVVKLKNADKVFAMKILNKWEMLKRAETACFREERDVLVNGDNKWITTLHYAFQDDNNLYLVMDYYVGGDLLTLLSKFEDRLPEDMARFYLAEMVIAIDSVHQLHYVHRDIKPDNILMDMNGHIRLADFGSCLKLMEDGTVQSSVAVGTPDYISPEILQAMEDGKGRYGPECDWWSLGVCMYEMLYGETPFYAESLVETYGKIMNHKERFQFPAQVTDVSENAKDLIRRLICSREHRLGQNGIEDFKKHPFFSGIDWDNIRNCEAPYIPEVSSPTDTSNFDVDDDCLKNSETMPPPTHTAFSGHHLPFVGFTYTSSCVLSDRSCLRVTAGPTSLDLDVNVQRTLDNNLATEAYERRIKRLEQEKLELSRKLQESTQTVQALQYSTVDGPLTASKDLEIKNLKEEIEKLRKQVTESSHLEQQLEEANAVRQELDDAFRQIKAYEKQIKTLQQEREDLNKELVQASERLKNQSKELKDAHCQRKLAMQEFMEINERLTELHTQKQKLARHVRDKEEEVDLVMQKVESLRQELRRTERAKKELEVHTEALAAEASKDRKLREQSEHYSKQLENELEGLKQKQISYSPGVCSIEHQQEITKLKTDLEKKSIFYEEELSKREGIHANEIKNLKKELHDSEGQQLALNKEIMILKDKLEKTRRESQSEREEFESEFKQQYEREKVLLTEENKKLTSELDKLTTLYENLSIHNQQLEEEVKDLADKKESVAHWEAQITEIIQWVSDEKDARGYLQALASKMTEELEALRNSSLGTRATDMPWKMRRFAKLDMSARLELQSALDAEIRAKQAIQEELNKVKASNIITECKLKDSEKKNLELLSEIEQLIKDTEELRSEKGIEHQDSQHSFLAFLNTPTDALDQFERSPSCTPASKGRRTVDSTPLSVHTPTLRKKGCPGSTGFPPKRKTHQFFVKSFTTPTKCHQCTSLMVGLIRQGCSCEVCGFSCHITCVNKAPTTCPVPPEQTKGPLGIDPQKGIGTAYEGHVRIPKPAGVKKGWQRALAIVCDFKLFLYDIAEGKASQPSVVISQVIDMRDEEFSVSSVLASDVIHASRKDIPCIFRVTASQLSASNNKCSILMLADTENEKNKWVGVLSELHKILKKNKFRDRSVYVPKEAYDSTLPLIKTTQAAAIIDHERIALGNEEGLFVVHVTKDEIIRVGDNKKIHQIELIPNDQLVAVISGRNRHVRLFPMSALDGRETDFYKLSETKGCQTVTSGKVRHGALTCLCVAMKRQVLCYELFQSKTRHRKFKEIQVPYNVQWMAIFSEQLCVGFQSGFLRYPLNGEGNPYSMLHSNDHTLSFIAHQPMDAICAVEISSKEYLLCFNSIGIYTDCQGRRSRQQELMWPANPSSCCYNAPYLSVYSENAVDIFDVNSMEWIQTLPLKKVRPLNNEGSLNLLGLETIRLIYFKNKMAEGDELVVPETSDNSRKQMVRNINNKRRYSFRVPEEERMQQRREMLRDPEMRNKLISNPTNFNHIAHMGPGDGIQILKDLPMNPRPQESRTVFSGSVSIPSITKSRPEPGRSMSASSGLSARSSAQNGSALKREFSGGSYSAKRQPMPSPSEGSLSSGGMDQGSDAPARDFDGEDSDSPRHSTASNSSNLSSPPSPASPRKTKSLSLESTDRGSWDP

As to `Fc1cccc(COc2ccc(Nc3ncncc3C#Cc3ccccc3)cc2Cl)c1`, the inhibition was 0.45% in assay [1]; 1.07% in [2]; 1.28% in assay [3]; 1.61% in [4]; 0.72% in assay [5]; 1.12% in assay [6]. The inhibition is 7.01% in [7]; 9.97% in assay [8]; 5.2% in [9]; 9.23% in assay [10]; -0.09% in assay [11]; 2.32% in [12]. Also, the inhibition in [13] is -0.25%; in assay [14], 0.29%; in [15] it was 3.88%; in assay [16], 4.33%; in assay [17], 2.46%; in assay [18], 4.37%. For the same compound, the inhibition in [19] was found to be 1.71%; in assay [20] it was 2.17%.
Take `N#Cc1cccc(Nc2ncc(-c3ccccc3)o2)c1`: the inhibition in assay [1] is 0%; in [2], -0.69%; in [3] it was 0.15%; in assay [4], 0.75%; in assay [5], 0.9%; in assay [6] it was -0.1%. Also, the inhibition in assay [7] turned out to be 5.37%; in assay [8], 8.61%; in assay [9], 2.76%; in [10], 11.2%; in [11], 0.38%; in assay [12], 2.09%. Further, the inhibition in assay [13] was -1.64%; in assay [14], -0.28%; in assay [15], 1.22%; in [16], 2.21%; in [17], 1%; in assay [18], 2.71%. Besides, the inhibition in assay [19] was -0.53%; in assay [20], 1.42%.
With `Cc1cc(O)cc(C)c1/C=C/c1cncc(C(N)=O)c1`, the inhibition was 0.41% in [1]; 1.41% in assay [2]; 1.8% in assay [3]; 1.63% in assay [4]; 1.06% in [5]; 1.18% in assay [6]. Moreover, the inhibition in assay [7] was 2.81%; in assay [8], 0.48%; in [9], 0.88%; in assay [10], -1.37%; in assay [11], 0.25%; in [12], 0.43%. Also, the inhibition in assay [13] is 1.39%; in [14], 1.02%; in [15], 1.68%; in assay [16], 2.9%; in assay [17] it was 1.67%; in [18], 2.18%. In addition, the inhibition in assay [19] worked out at 1.07%; in [20], 0.31%.
`Nc1nonc1-c1nc2cnccc2n1C1CC1`: the inhibition in [1] was 1.26% and -2.25%; in assay [2], 8.06% and 5.34%; in [3], 2.53% and -2.31%; in [4] it was 5.04% and 2.15%; in [5] it was 1.66% and -2.03%; in assay [6] it was 6.38% and 2.16%. The inhibition in assay [7] is 0.65% and 3.64%; in assay [8], 6.46% and 11.6%; in assay [9], -3.85% and 3.25%; in assay [10], -0.48% and 7.79%; in assay [11], 4.84% and 5.86%; in [12] it was 35.7% and 40%. Besides, the inhibition was 7.62% and 9.27% in assay [13]; 41% and 42.7% in assay [14]; 75.6% and 71.7% in [15]; 82.3% and 76.5% in assay [16]; 44.6% and 48.9% in [17]; 75.1% and 74.5% in [18]. Besides, the inhibition in assay [19] is 66.6% and 68.6%; in [20], 89.3% and 88.8%.
In the case of `CN1CCN(Cc2ccc(-c3cc4ncnc(Nc5ccc(OCc6cccc(F)c6)c(Cl)c5)c4s3)o2)CC1`, the inhibition in assay [1] was 2.3% and 0.84%; in [2], 0.33% and 0.82%; in assay [3], 1.77% and 3.25%; in assay [4], 4.18% and 1.52%; in assay [5], 0.53% and 1.8%; in assay [6], 4.32% and 3.89%. Moreover, the inhibition in assay [7] was -0.68% and 8.35%; in assay [8], -0.78% and 9.33%; in assay [9], 9.19% and 5.43%; in assay [10], 0.67% and 9.84%; in assay [11], -1.39% and -0.36%; in [12] it was -3.23% and 2%. Further, the inhibition is -0.68% and -0.01% in [13]; -1.28% and -0.15% in assay [14]; 7.37% and 3.64% in assay [15]; 6.3% and 5.71% in assay [16]; 1.66% and 2.85% in assay [17]; 1.25% and 4.7% in assay [18]. For the same compound, the inhibition in assay [19] is 0.39% and 0.55%; in assay [20], 1.79% and 5.31%.
Regarding `CCn1c(-c2nonc2N)nc2cncc(C(=O)NCCNC)c21`, the inhibition in assay [1] was determined as 1.98%; in assay [2], 17.7%; in [3] it was 3.28%; in assay [4], 10.5%; in [5] it was 4.31%; in assay [6], 26.2%. For the same compound, the inhibition in [7] was -0.59%; in [8], 5.57%; in [9], 9.46%; in assay [10], 7.46%; in [11] it was 14.6%; in assay [12], 69.9%. Also, the inhibition in assay [13] was found to be 23.3%; in assay [14] it was 66.7%; in [15], 55.2%; in [16], 76.8%; in [17] it was 35.5%; in [18], 71.4%. Moreover, the inhibition in [19] worked out at 31.9%; in [20] it was 78.2%.
For the compound `COc1cccc(Nc2nccc(-c3cnn4ncccc34)n2)c1`, the inhibition in [1] is 1.34%; in assay [2], 0.43%; in assay [3], 1.17%; in [4] it was 0.61%; in assay [5], 1.46%; in assay [6], -0.03%. The inhibition in assay [7] was 4.14%; in assay [8], 0.06%; in assay [9], 1.07%; in assay [10], -2.16%; in assay [11], 0.93%; in assay [12], -0.24%. The inhibition in [13] is -1.65%; in [14], -1.51%; in assay [15], 1.02%; in assay [16], 4.32%; in [17], 1.62%; in assay [18] it was 10.5%. Also, the inhibition in assay [19] worked out at 2.02%; in [20] it was 3.93%.
